Laboratory results from the supplement of paper PMC3150612.
± gives the standard deviation of the averaged measurements.

Experiments:
Drosophila melanogaster [1] = experiment: olfactory response index (dipstick assay) (fraction of flies (RI; 1 aversion, 0.5 indifferent, 0 attraction)); higher = stronger aversion to the odorant; conditions: odorant concentration: 1% v/v, male
Drosophila melanogaster [2] = experiment: as above; conditions: odorant concentration: 1% v/v, female
[3] = genotype (tubulin-GAL4 x UAS-RNAi line; control = progenitor): A5
[4] = genotype (tubulin-GAL4 x UAS-RNAi line; control = progenitor): control
[5] = genotype (tubulin-GAL4 x UAS-RNAi line; control = progenitor): obp 18a
[6] = genotype (tubulin-GAL4 x UAS-RNAi line; control = progenitor): obp 22a
[7] = genotype (tubulin-GAL4 x UAS-RNAi line; control = progenitor): obp 28a
[8] = genotype (tubulin-GAL4 x UAS-RNAi line; control = progenitor): obp 56a
[9] = genotype (tubulin-GAL4 x UAS-RNAi line; control = progenitor): obp 56c
[10] = genotype (tubulin-GAL4 x UAS-RNAi line; control = progenitor): obp 56f
[11] = genotype (tubulin-GAL4 x UAS-RNAi line; control = progenitor): obp 57a
[12] = genotype (tubulin-GAL4 x UAS-RNAi line; control = progenitor): obp 57b
[13] = genotype (tubulin-GAL4 x UAS-RNAi line; control = progenitor): obp 58c
[14] = genotype (tubulin-GAL4 x UAS-RNAi line; control = progenitor): obp 59a
[15] = genotype (tubulin-GAL4 x UAS-RNAi line; control = progenitor): obp 83a
[16] = genotype (tubulin-GAL4 x UAS-RNAi line; control = progenitor): obp 83c
[17] = genotype (tubulin-GAL4 x UAS-RNAi line; control = progenitor): obp 93a
[18] = genotype (tubulin-GAL4 x UAS-RNAi line; control = progenitor): obp 99b
[19] = genotype (tubulin-GAL4 x UAS-RNAi line; control = progenitor): obp 56h
[20] = genotype (tubulin-GAL4 x UAS-RNAi line; control = progenitor): obp 58b

| Compound | olfactory response index (Drosophila melanogaster [1]; [3]) | olfactory response index (Drosophila melanogaster [1]; [4]) | olfactory response index (Drosophila melanogaster [1]; [5]) | olfactory response index (Drosophila melanogaster [1]; [6]) | olfactory response index (Drosophila melanogaster [1]; [7]) | olfactory response index (Drosophila melanogaster [1]; [8]) | olfactory response index (Drosophila melanogaster [1]; [9]) | olfactory response index (Drosophila melanogaster [1]; [10]) | olfactory response index (Drosophila melanogaster [1]; [11]) | olfactory response index (Drosophila melanogaster [1]; [12]) | olfactory response index (Drosophila melanogaster [1]; [13]) | olfactory response index (Drosophila melanogaster [1]; [14]) | olfactory response index (Drosophila melanogaster [1]; [15]) | olfactory response index (Drosophila melanogaster [1]; [16]) | olfactory response index (Drosophila melanogaster [1]; [17]) | olfactory response index (Drosophila melanogaster [1]; [18]) | olfactory response index (Drosophila melanogaster [1]; [19]) | olfactory response index (Drosophila melanogaster [2]; [3]) | olfactory response index (Drosophila melanogaster [2]; [4]) | olfactory response index (Drosophila melanogaster [2]; [5]) | olfactory response index (Drosophila melanogaster [2]; [6]) | olfactory response index (Drosophila melanogaster [2]; [7]) | olfactory response index (Drosophila melanogaster [2]; [8]) | olfactory response index (Drosophila melanogaster [2]; [9]) | olfactory response index (Drosophila melanogaster [2]; [10]) | olfactory response index (Drosophila melanogaster [2]; [11]) | olfactory response index (Drosophila melanogaster [2]; [12]) | olfactory response index (Drosophila melanogaster [2]; [20]) | olfactory response index (Drosophila melanogaster [2]; [13]) | olfactory response index (Drosophila melanogaster [2]; [14]) | olfactory response index (Drosophila melanogaster [2]; [15]) | olfactory response index (Drosophila melanogaster [2]; [16]) | olfactory response index (Drosophila melanogaster [2]; [17]) | olfactory response index (Drosophila melanogaster [2]; [18]) | olfactory response index (Drosophila melanogaster [2]; [19]) |
| --- | --- | --- | --- | --- | --- | --- | --- | --- | --- | --- | --- | --- | --- | --- | --- | --- | --- | --- | --- | --- | --- | --- | --- | --- | --- | --- | --- | --- | --- | --- | --- | --- | --- | --- | --- |
| C=C(C)[C@H]1CC=C(C)C(=O)C1 [(S)-carvone] | 0.57 ± 0.068 | 0.456 ± 0.062 | 0.22 ± 0.068 | 0.372 ± 0.058 | 0.384 ± 0.14 | 0.142 ± 0.051 | 0.186 ± 0.057 | 0.525 ± 0.15 | 0.277 ± 0.15 | 0.4861 ± 0.0015 | 0.468 ± 0.1 | 0.657 ± 0.13 | 0.304 ± 0.27 | 0.555 ± 0.19 | 0.382 ± 0.14 | 0.171 ± 0.066 | 0.504 ± 0.17 | 0.729 ± 0.063 | 0.65 ± 0.074 | 0.558 ± 0.053 | 0.775 ± 0.06 | 0.651 ± 0.073 | 0.357 ± 0.1 | 0.678 ± 0.2 | 0.676 ± 0.1 | 0.613 ± 0.085 | 0.73 ± 0.15 | 0.49 ± 0.07 | 0.597 ± 0.064 | 0.739 ± 0.031 | 0.589 ± 0.045 | 0.398 ± 0.079 | 0.715 ± 0.056 | 0.468 ± 0.041 | 0.683 ± 0.086 |
| CCC=O [propanal] | 0.408 ± 0.047 | 0.158 ± 0.045 | 0.029 ± 0.031 | 0.1 ± 0.017 | 0.165 ± 0.13 | 0.111 ± 0.025 | 0.0917 ± 0.11 | 0.119 ± 0.083 | 0.0926 ± 0.076 | 0.254 ± 0.19 | 0.0938 ± 0.037 | 0.498 ± 0.047 | 0.164 ± 0.14 | 0.238 ± 0.095 | 0.289 ± 0.13 | 0.112 ± 0.019 | 0.233 ± 0.08 | 0.637 ± 0.17 | 0.467 ± 0.19 | 0.4 ± 0.18 | 0.583 ± 0.12 | 0.523 ± 0.039 | 0.24 ± 0.21 | 0.479 ± 0.049 | 0.333 ± 0.22 | 0.572 ± 0.086 | 0.66 ± 0.036 | 0.625 ± 0.097 | 0.305 ± 0.24 | 0.611 ± 0.11 | 0.312 ± 0.14 | 0.662 ± 0.086 | 0.688 ± 0.087 | 0.461 ± 0.039 | 0.356 ± 0.19 |
| CCc1cnccn1 [2-ethylpyrazine] | 0.416 ± 0.069 | 0.118 ± 0.067 | 0.0666 ± 0.045 | 0.0894 ± 0.038 | 0.472 ± 0.092 | 0.194 ± 0.068 | 0.206 ± 0.11 | 0.247 ± 0.11 | 0.114 ± 0.085 | 0.0743 ± 0.059 | 0.144 ± 0.016 | 0.385 ± 0.17 | 0.221 ± 0.036 | 0.167 ± 0.082 | 0.342 ± 0.071 | 0.146 ± 0.061 | 0.319 ± 0.058 | 0.581 ± 0.074 | 0.524 ± 0.027 | 0.393 ± 0.2 | 0.435 ± 0.1 | 0.581 ± 0.0069 | 0.409 ± 0.078 | 0.497 ± 0.13 | 0.568 ± 0.16 | 0.304 ± 0.2 | 0.4 ± 0.14 | 0.256 ± 0.14 | 0.419 ± 0.22 | 0.638 ± 0.033 | 0.567 ± 0.092 | 0.522 ± 0.12 | 0.552 ± 0.076 | 0.159 ± 0.089 | 0.492 ± 0.14 |
| CCCCCC(C)=O [2-heptanone] | 0.365 ± 0.086 | 0.0673 ± 0.066 | 0.32 ± 0.1 | 0.304 ± 0.1 | 0.331 ± 0.084 | 0.185 ± 0.082 | 0.239 ± 0.077 | 0.395 ± 0.14 | 0.214 ± 0.038 | 0.368 ± 0.13 | 0.328 ± 0.063 | 0.444 ± 0.12 | 0.339 ± 0.11 | 0.352 ± 0.13 | 0.345 ± 0.26 | 0.138 ± 0.044 | 0.393 ± 0.17 | 0.49 ± 0.16 | 0.483 ± 0.17 | 0.409 ± 0.092 | 0.417 ± 0.12 | 0.526 ± 0.081 | 0.392 ± 0.12 | 0.494 ± 0.073 | 0.452 ± 0.21 | 0.718 ± 0.062 | 0.571 ± 0.15 | 0.277 ± 0.015 | 0.272 ± 0.051 | 0.598 ± 0.13 | 0.4 ± 0.15 | 0.537 ± 0.17 | 0.443 ± 0.18 | 0.28 ± 0.017 | 0.513 ± 0.22 |
| CC(=O)OCCC(C)C [isoamyl acetate] | 0.156 ± 0.046 | 0.228 ± 0.095 | 0.362 ± 0.29 | 0.238 ± 0.1 | 0.237 ± 0.067 | 0.419 ± 0.15 | 0.373 ± 0.16 | 0.58 ± 0.23 | 0.192 ± 0.015 | 0.215 ± 0.071 | 0.173 ± 0.11 | 0.629 ± 0.17 | 0.339 ± 0.15 | 0.321 ± 0.13 | 0.343 ± 0.14 | 0.23 ± 0.083 | 0.348 ± 0.16 | 0.442 ± 0.16 | 0.707 ± 0.066 | 0.34 ± 0.095 | 0.625 ± 0.1 | 0.488 ± 0.25 | 0.665 ± 0.19 | 0.832 ± 0.067 | 0.497 ± 0.18 | 0.465 ± 0.13 | 0.583 ± 0.29 | 0.364 ± 0.2 | 0.471 ± 0.14 | 0.733 ± 0.07 | 0.594 ± 0.099 | 0.6 ± 0.054 | 0.702 ± 0.097 | 0.499 ± 0.14 | 0.659 ± 0.12 |
| CCOC(C)=O [ethyl acetate] | 0.36 ± 0.22 | 0.266 ± 0.16 | 0.417 ± 0.15 | 0.176 ± 0.084 | 0.311 ± 0.18 | 0.0854 ± 0.099 | 0.17 ± 0.14 | 0.364 ± 0.31 | 0.236 ± 0.099 | 0.326 ± 0.14 | 0.181 ± 0.14 | 0.324 ± 0.23 | 0.21 ± 0.068 | 0.255 ± 0.11 | 0.352 ± 0.12 | 0.15 ± 0.14 | 0.227 ± 0.13 | 0.677 ± 0.11 | 0.639 ± 0.27 | 0.507 ± 0.12 | 0.669 ± 0.04 | 0.709 ± 0.13 | 0.486 ± 0.2 | 0.3 ± 0.1 | 0.559 ± 0.26 | 0.629 ± 0.015 | 0.61 ± 0.14 | 0.513 ± 0.31 | 0.561 ± 0.091 | 0.502 ± 0.25 | 0.471 ± 0.087 | 0.572 ± 0.0067 | 0.541 ± 0.13 | 0.2 ± 0.11 | 0.479 ± 0.06 |
| CCC/C=C/C=O [(E)-2-hexenal] | 0.565 ± 0.14 | 0.681 ± 0.13 | 0.494 ± 0.13 | 0.655 ± 0.11 | 0.672 ± 0.07 | 0.763 ± 0.079 | 0.618 ± 0.13 | 0.657 ± 0.065 | 0.555 ± 0.15 | 0.718 ± 0.037 | 0.732 ± 0.052 | 0.666 ± 0.0073 | 0.663 ± 0.1 | 0.67 ± 0.085 | 0.782 ± 0.14 | 0.29 ± 0.16 | 0.55 ± 0.12 | 0.723 ± 0.11 | 0.804 ± 0.15 | 0.724 ± 0.12 | 0.811 ± 0.14 | 0.753 ± 0.051 | 0.892 ± 0.028 | 0.768 ± 0.1 | 0.727 ± 0.076 | 0.843 ± 0.1 | 0.794 ± 0.18 | 0.703 ± 0.057 | 0.715 ± 0.11 | 0.767 ± 0.13 | 0.779 ± 0.088 | 0.837 ± 0.1 | 0.848 ± 0.054 | 0.529 ± 0.24 | 0.665 ± 0.17 |
